Results filed as inconclusive are left out. The source made the active and inactive calls. Calls come from the whole dose curve; as a rule, active = well fitted activation curve with a large enough effect; inconclusive = small, poorly fitted or top-dose-only effect; inactive = no such curve, though single readings can be large or run the other way.
Potency is the fitted concentration of half-maximal effect.

Relaxin receptor 1 (Homo sapiens), sequence (Q9HBX9 whole entry, looked up): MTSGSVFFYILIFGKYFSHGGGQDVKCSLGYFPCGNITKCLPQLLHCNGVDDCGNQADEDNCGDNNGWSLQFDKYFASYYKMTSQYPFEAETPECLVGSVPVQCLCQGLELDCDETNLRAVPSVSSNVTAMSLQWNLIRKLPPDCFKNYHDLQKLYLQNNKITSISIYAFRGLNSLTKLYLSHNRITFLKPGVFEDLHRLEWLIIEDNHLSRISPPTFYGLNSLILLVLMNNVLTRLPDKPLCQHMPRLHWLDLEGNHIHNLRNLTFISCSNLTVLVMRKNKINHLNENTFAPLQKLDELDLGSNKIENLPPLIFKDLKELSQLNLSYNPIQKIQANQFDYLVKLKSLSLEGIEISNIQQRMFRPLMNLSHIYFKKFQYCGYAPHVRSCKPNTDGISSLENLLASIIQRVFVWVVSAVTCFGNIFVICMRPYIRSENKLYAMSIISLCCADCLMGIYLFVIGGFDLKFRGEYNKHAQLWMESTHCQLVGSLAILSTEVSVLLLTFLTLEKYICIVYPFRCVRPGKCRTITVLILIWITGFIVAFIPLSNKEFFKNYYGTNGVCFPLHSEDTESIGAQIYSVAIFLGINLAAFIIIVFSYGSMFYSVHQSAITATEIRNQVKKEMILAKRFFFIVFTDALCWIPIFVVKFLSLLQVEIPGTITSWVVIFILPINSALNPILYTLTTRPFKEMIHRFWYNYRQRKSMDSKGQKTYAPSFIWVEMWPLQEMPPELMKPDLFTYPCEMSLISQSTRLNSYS

The test deals with Relaxin receptor 1 (Homo sapiens) (UniProt Q9HBX9). The test can be described thus: qHTS Assay for Agonists of the Relaxin Receptor RXFP1: THP1 Hit Validation.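 For activation: 0% = buffer alone basal and 100% = 29 nM porcine relaxin.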 Note: nearly all actives have a fitted effect of over 60% in size. The settings on record: THP1-RXFP1 cells, cAMP TR-FRET, 30 min; series mostly up to 115 µM; activation: at the top concentration. In a few lines:
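Stable RXFP1 THP1 line; 30 min compound exposure at 37C in presence of Ro 20174; cAMP detected by HTRF after lysis.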
A general note: In qHTS, concentration-response curves come from the screen itself.
With `CC(C)n1c(SCC(=O)N2CCN(C(=O)c3ccco3)CC2)nc2c1c(=O)n(C)c(=O)n2C`, the Potency is 6.9 µM (active).
For `CC(=O)C1C(c2ccccc2)c2c(noc2C)CC1(C)O` (configuration not stated), the “activation” value is 3.3% (inactive).
Turning to `NC(=S)c1cc2ccc(O)cc2oc1=O`, the Potency is 4.88 µM (active).
Consider `c1ccc(COn2nnc3ccccc32)c(COn2nnc3ccccc32)c1`, for which the “activation” value is 9.12% [at 43.1 µM] (inactive).
As to `CN1C(=O)c2ccc(C(=O)Nc3ccc(Br)cn3)cc2C1=O`, the Potency was 21.8 µM (active).
Consider `Brc1ccc2ncnc(NCc3cccnc3)c2c1`, for which the Potency was 48.9 µM (active).
`CCN(CC)S(=O)(=O)c1cccc(N=Nc2c(O)c3ccccc3oc2=O)c1`: the Potency is 9.77 µM (active).
Turning to `COc1ccc(S(=O)(=O)N2CCOCC2)cc1NC(=O)CSc1nnc2ccccn12`, the Potency is 6.9 µM (active).
With `Cc1ccccc1NC(=O)CNc1ccccc1C(=O)NCc1ccco1`, the “activation” value was -1.83% [at 125 µM] (inactive).
For the compound `O=C(Nc1ccccc1C(=O)NCCN1CCOCC1)c1ccco1`, the “activation” value is 10.5% [at 125 µM] (inactive).
Still for that read-out and setting: then `COC(=O)[C@@H]1C[C@@]2(O)[C@H](O)[C@H](O)[C@H](O)C[C@H]2N1Cc1cc(F)ccc1F`, with 3.47% (inactive).
Take `CN(C)S(=O)(=O)c1cccc(COc2ncnc3c(Cl)cc(Cl)cc23)c1`: the Potency was 5.49 µM (active).
For the compound `CN(Cc1ccccc1)C(=O)c1ccccc1NC(=O)c1ccco1`, the “activation” value is -1.61% [at 125 µM] (inactive).
Take `CN(C)CCCn1c(SCC(=O)Nc2nc(-c3cccc(Br)c3)cs2)nc2ccccc2c1=O`: the “activation” value was -13.1% (inactive).
In the case of `COc1cccc(C(=O)CSc2nnc(-c3cc(OC)cc(OC)c3)o2)c1`, the Potency is 12.3 µM (active).
Regarding `O=C(Nc1ccccc1C(=O)NCc1ccc(Cl)cc1)c1ccco1`, the “activation” value was 10.3% [at 125 µM] (inactive).
Regarding `O=C(O)c1cc(-c2ccc(Br)s2)nc2ccccc12`, the Potency is 3.08 µM (active).
For `O=C(COc1ncnc2scc(-c3ccccc3)c12)NCCN1C(=O)CSC1=O`, the Potency was 19.4 µM (active).
As to `C[C@H](Cc1ccccc1)Nc1ncnc2c1ncn2[C@@H]1O[C@H](CO)[C@@H](O)[C@H]1O`, the “activation” value is -0.0159% (inactive).
Take `O=c1c2ccccc2cnn1Cc1n[nH]c(=S)n1-c1ccc(F)c(Cl)c1`: the Potency was 12.3 µM (active).
Take `CCOP1(=O)OCC2OC(n3cnc4c(N)ncnc43)C(O)C2O1` (configuration not stated): the Potency is 8.7 µM (active).
On to `CCc1cc2c(=O)nc3n(c2s1)Cc1ccccc1/C3=C(/O)c1cccc([N+](=O)[O-])c1`, for which the Potency was 0.87 µM (active).

Source of the values: PubChem BioAssay AID492949 (National Center for Advancing Translational Sciences (NCATS), 2010).
